Compounds with a hit are over-represented: about 15% of the library has one in this group of screens.
RORg inh – inhibitors of mouse ROR gamma transcriptional activity. P51450. Drosophila S2 Gal4-RORgamma UAS-luciferase reporter, 20 h. Potency, µM (highest dose often 53.6 µM), for the others: at the highest dose activity change, negative = inhibition, most hits filed as inhibitors. 310,000 tested, 5.4% active. AID 2551; also: nearly all actives have a fitted effect of over 60% in size
Target sequence (P51450 whole entry, looked up, the tested form may be a part): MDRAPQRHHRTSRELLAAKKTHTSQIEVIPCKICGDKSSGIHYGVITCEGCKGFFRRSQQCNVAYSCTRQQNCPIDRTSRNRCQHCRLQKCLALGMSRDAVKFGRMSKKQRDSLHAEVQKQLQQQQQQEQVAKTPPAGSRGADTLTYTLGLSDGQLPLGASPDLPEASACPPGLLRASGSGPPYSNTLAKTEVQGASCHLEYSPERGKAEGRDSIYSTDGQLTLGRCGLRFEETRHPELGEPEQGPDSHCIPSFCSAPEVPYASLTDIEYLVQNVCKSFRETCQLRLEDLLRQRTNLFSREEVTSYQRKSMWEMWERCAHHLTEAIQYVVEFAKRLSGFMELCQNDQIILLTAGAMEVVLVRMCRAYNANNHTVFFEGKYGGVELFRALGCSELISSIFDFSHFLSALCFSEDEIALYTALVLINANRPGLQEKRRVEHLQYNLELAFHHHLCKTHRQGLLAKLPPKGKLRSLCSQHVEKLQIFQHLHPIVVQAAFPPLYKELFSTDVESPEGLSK
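Luminescence from a UAS-regulated Photinus luciferase reporter in stably transfected Drosophila Schneider cells is measured; decreased signal marks ROR gamma inhibition. Fusion expression is induced by 700 uM copper sulfate for 20 hr.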
Gal4-VP16 FLuc – Gal4-VP16 reporter inhibition counter-screen | Drosophila S2 Gal4-VP16 UAS-luciferase, luminescence, 20 h | Potency, µM (doses to about 53.6 µM), for inactives: top-dose activity, negative = inhibition, hits mostly inhibitors | 310,000 tested, 3.5% active | AID 2546;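 also: Gal4-VP16 expression switched on by copper sulfate through the metallothionein promoter; nearly all actives have a fitted effect of over 50% in size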
ELG1 repair inh – blocks ELG1-dependent DNA repair in HEK293T cells; 330,000 tested, 2.3% active; Potency, µM (highest dose often 46.1 µM), without a hit: at the highest dose activity change, negative = inhibition, hits mostly inhibitors; HEK293T ELG1-luciferase reporter, luminescence, 16 h; DNA damage induced by 5-fluorouridine; also: nearly all actives have a fitted effect of over 55% in size
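Luminescence from the luciferase reporter, measured 30 min after ONE-Glo reagent at room temperature, was the read-out. Beforehand, 2,000 cells per well were exposed for 16 hr at 37 °C to 5-fluorouridine together with compound or vehicle.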
TDP1 cell noCPT – qHTS for Inhibitors of human tyrosyl-DNA phosphodiesterase 1 (TDP1): qHTS in cells in absence of CPT; DT40 Tdp1-/- hTDP1 cells, no CPT, ATP luminescence, 48 h; Potency, µM (series often up to 46.2 µM), inactives show top-dose activity change, negative = growth inhibition, most hits filed as inhibitors; 420,000 tested, 15% active; AID 686978, 2013; also: nearly all actives have a fitted effect of over 55% in size
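Luminescent ATP content (CellTiter-Glo) served as the growth readout. Knockout chicken DT40 cells expressing human TDP1 were exposed to compounds without camptothecin for a minimum 48 hr at 37 °C.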
TDP1 cell CPT – growth inhibition of DT40 Tdp1-/-;hTDP1 cells with camptothecin (screen for TDP1 inhibitors); Potency, µM (series often up to 46.2 µM), without a hit: top-dose activity change, negative = growth inhibition, actives largely listed as inhibitors; chicken DT40 Tdp1-/-;hTDP1 cells + 20 nM CPT, ATP luminescence, 48 h; AID 686979; 420,000 tested, 12% active; also: nearly all actives have a fitted effect of over 55% in size
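Cell growth measured by CellTiter-Glo luminescence after a minimum 48 h, 37 C compound exposure with 20 nM CPT in Tdp1-knockout DT40 cells stably expressing hTDP1, seeded 400/well; qHTS titration format.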
12-LOX inh – ALOX12 (human) lipoxygenase inhibition; P18054; purified 12hLO, xylenol orange hydroperoxide absorbance; Potency, µM (top dose mostly 108 µM), without a hit: at the highest dose activity change, negative = inhibition, most hits filed as inhibitors; 580,000 tested, 1.1% active; AID 1671190
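Purified human 12hLO at 150 nM in 25 mM Hepes, 0.01% Triton X-100, pH 7.0, preincubated 15 min at room temperature with compound. Reaction started with 40 uM arachidonic acid, 30 min at room temperature. Hydroperoxide measured by Fe-xylenol orange, 573/405 nm absorbance ratio.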
An asterisk follows results filed as active; ? = inconclusive; · = no result shown; ! = not confirmed by another sample; [ ] = another dose, or the depositor's remark. Calls follow the shape of the dose curve; as a rule, active = well fitted curve in the direction sought with a large enough effect; inconclusive = small, poorly fitted or top-dose-only effect, or another doubt; inactive = no such curve, though single readings can be large; an effect the other way counts as inactive or inconclusive. % is scaled to controls: 0 for no effect and ±100 for the full control effect; potency is read from the fitted curve at half-maximal effect.

SMILES | RORg inh | Gal4-VP16 FLuc | ELG1 repair inh | TDP1 cell noCPT | TDP1 cell CPT | 12-LOX inh
CCc1nc2ccccc2n1CC1CC1(Cl)Cl (stereo not drawn) | 7.1µM* | -2%[10 µM] | 3% | -10% | 1% | 4%
O=C(N/N=C/c1ccc(-c2ccc([N+](=O)[O-])cc2)o1)[C@H]1C[C@@H]1c1ccccc1 | 17% | -4% | -16% | ? | ? | -4%
CCNC(=O)CSc1nc2ccccc2c(=O)n1CCCOC(C)C | 5% | -1% | ? | -12% | -6% | 0%
COc1ccc(CCNC(=O)c2ccc(N(C)S(=O)(=O)c3ccc(C)cc3)cc2)cc1 | ? | -13% | ? | 16µM* | ? | -11%
CCOc1ccccc1C(=O)NC1CCN(c2cc(-c3ccc(Cl)cc3)[nH]n2)C1 (stereo not drawn) | · | · | · | · | · | 30%
COc1ccc(/C=C/c2c([N+](=O)[O-])c(=O)n(C)c(=O)n2C)c(OC)c1OC | 25% | -1% | -11% | ? | -8% | ?
CC1=CC(C)C(COC(=O)C[N+]2(C)CCOCC2)C(C)C1 (stereo not drawn) | · | · | · | · | · | 20µM*
O=C1C=C(c2ccccc2C(F)(F)F)C[C@@H](c2ccc3c(c2)OCO3)C1 | · | · | ? | 18µM* | ? | -4%
C[C@@H]1CN([C@H](C)CO)C(=O)c2cccc(NC(=O)Nc3ccc(C(F)(F)F)cc3)c2O[C@H]1CN(C)S(=O)(=O)c1cccs1 | · | · | 0% | 16µM* | 8.2µM* | -3%
CO[C@H]1/C=C/O[C@@]2(C)Oc3c(C)c(O)c4c(O)c(c5c(c4c3C2=O)NC2(CCN(CC(C)C)CC2)N=5)=NC(=O)/C(C)=C\C=C\[C@H](C)[C@H](O)[C@@H](C)[C@@H](O)[C@@H](C)[C@H](OC(C)=O)[C@@H]1C | 5% | -17% | · | 21µM* | ? | -11%
C/C(=N\Nc1nccnc1Cl)c1ccc(O)cc1 | 11% | 8% | ? | -11% | -22% | 0%
S=C(NCc1ccc(Cl)cc1)Nc1ccc(Cl)cc1Cl | 11µM* | 11µM* | 11% | ? | -14% | 1%
COc1ccc(OC)c(CN2CCCn3nc(C)c(-c4cnccc4C)c32)c1 | · | · | · | · | · | 1%[176 µM]
CN1CCCN(C(c2ccccc2)c2ccc(Cl)cc2)CC1 (stereo not drawn) | 10µM*! | -10% | -7% | 6µM* | ? | ?
Cc1c(C(=O)NCCc2ccc(Cl)cc2)sc2nc3n(c(=O)c12)CCC3 | -13% | -9% | ? | -22% | ? | 6%
Cc1c(NC(=O)c2nn(CCO)c(=O)c3ccccc23)c(=O)n(-c2ccccc2)n1C | · | · | · | · | · | -10%
N#CC1=C(N)Oc2n[nH]c(-c3ccccc3)c2C1c1ccsc1 (stereo not drawn) | -2% | -10% | ? | 12µM* | ? | 151%
CN(C(=O)CCc1ccc2c(c1)OCO2)C1CCCN(C2Cc3ccccc3C2)C1 (stereo not drawn) | · | · | · | · | · | 14%
CCCCC(=O)Nc1ccc2nc(SCC(=O)N3CCc4ccccc43)sc2c1 | · | · | · | 5.8µM* | 15µM* | -10%
CC1(C)Cc2sc3c(=O)n(CC(=O)c4ccc(Br)cc4)cnc3c2CO1 | · | · | · | · | · | 0%
CCC(=O)N1CCc2cc(Br)cc(S(=O)(=O)N3CCCC(C(=O)NCc4ccc(C)cc4)C3)c21 (stereo not drawn) | · | · | · | 16µM* | 16µM* | -21%
CC(C)CC(NC(=O)CC12CC3CC(CC(C3)C1)C2)C(=O)NC1=NCCS1 (stereo not drawn) | ? | -28% | -3% | 26µM* | ? | -7%
Cc1ccc(CNC(=O)C2CCCCC2)s1 | · | · | · | · | · | -5%
CC1(C(=O)NCCc2ccccc2)Cc2c(-c3ccccc3)ccnc2O1 (stereo not drawn) | · | · | · | ? | 21µM* | 12%
Cc1ccc(C(=O)Nc2nc3ccc(S(C)(=O)=O)cc3s2)s1 | 3.2µM* | ? | ? | ? | -20% | 0%
SMILES | RORg inh | Gal4-VP16 FLuc | ELG1 repair inh | TDP1 cell noCPT | TDP1 cell CPT | 12-LOX inh
COc1cc(=O)n2c(c1C(=O)Nc1cccc(SC)c1)CCCC2 | · | · | · | · | · | 45%
CN(C)c1ccc(/C=C2/C(=O)Nc3ccccc32)cc1 | -25% | 2% | · | ? | ? | 4%
CCNc1nc(NCC)n2c(SC(C)C(=O)c3ccc(C)cc3)nnc2n1 (stereo not drawn) | ? | ? | 5% | 13µM* | ? | 8%
CCOc1c(OC(C)=O)ccc(/C=C/c2ccc3cccc(OC(C)=O)c3n2)c1[N+](=O)[O-] | 3.2µM* | 3.5µM* | ? | ? | ? | -27%
O=C(CCCn1c(=S)[nH]c2cc3c(cc2c1=O)OCO3)N1CCc2ccccc2C1 | 13µM* | ? | ? | -19% | -12% | -4%
CCn1ncc(Cl)c1C(=O)NC(=S)Nc1c(C)cc(C)cc1[N+](=O)[O-] | 1.3µM* | 13µM* | -5% | 23µM* | ? | -11%
NC(=O)[C@@H]1C[C@H](Oc2cccnc2)CN1C(=O)CC1CCCCC1 | · | · | · | · | · | 40%
CCNS(=O)(=O)c1ccc(S(=O)(=O)N(Cc2ccccn2)C2CCCCC2)cc1 | ? | ? | -6% | -26% | -29% | -3%
COc1ccccc1C(=O)NNC(=O)c1ccccc1 | 33%[1.91 µM] | ? | ? | 4% | -14% | ?
S=C(NCc1ccc2[nH]c3c(c2c1)CCCC3)Nc1ccccc1Cl | 3.2µM* | 8.9µM* | -20% | ? | ? | ?
Cc1ccc(C(=O)NCC(NC(=O)c2ccc(C)nc2)C2CC2)cn1 (stereo not drawn) | · | · | · | · | · | 6%

Compound activity deposited in PubChem BioAssay by National Center for Advancing Translational Sciences (NCATS).
